Inconclusive results are not listed. Active and inactive are the calls of the source. How the source made its calls: active means hit-call score of the fitted dose curve at least 0.9, where 1 is the maximum; inconclusive means response in the unintended direction; inactive means score below 0.9.

A short description of this experiment: CCTE_Shafer_MEA_acute_LDH: CCTE's Lactate Dehydrogenase Assay for Cytotoxicity in the Neural Acute Assay, Shafer Lab (AID 2284086).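 Further: active means LDH release rises above DMSO vehicle level.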 The procedure: CCTE_Shafer_MEA_acute assay is conducted using Axion Biosystems 48 well microelectrode array (MEA) plates and Maestro recording system. Each well of the MEA plate contains a grid of 16 microelectrodes embedded in the culture surface. Electrically active cells, such as neurons, can be cultured over the electrodes, and electrical activity in these cells can be recorded extracellularly. The spontaneous firing of neurons is captured from each electrode on a microsecond timescale providing both temporally and spatially precise data. […] The CCTE_Shafer_MEA_acute assay uses primary cultures of rat cortical neurons. As these cultures mature over time, neural networks develop functional activity and form cohesive networks in which electrical activity can be highly coordinated. Baseline 40-minute recordings are made on days post-plating 13 or 15, followed by a secondary 40-minute recording after chemical exposure.CCTE_Shafer_MEA_acute_LDH is a component of the CCTE_Shafer_MEA_acute assay. It measures the lactate dehydrogenase enzyme activity using spectrophotometry.Data from the assay component CCTE_Shafer_MEA_acute_LDH was analyzed into 1 assay endpoint. This assay endpoint, CCTE_Shafer_MEA_acute_LDH, was analyzed in the positive analysis fitting direction relative to DMSO as the negative control and baseline of activity. Using a type of viability reporter, gain-of-signal activity can be used to understand cell viability.
Immediately following the 40 min recording in the presence of compounds, 50 uL of media was removed from each well and transferred to a sterile 96-well plate. This was used to determine LDH released from cells during compound exposure using a kit from Promega where absorbance was determined in a Molecular Devices VersaMax plate reader at 490 nm.
As for `O=C(c1ccccc1)C1CCCCC1`, the call was inactive.
For `N#CSCSc1nc2ccccc2s1` the value was “inactive”; for `CCCCC(CC)CN1C(=O)C2C3C=CC(C3)C2C1=O` (configuration not stated), “inactive”.
For `OB(O)O` the value was “inactive”; for `CSC(=O)c1cccc2nnsc12`, “inactive”; for `Cc1nn(C)c(Oc2ccccc2)c1C=NOCc1ccc(C(=O)OC(C)(C)C)cc1`, “inactive”.
In the case of `CC(C)(C)[C@@H](O)[C@@H](Cc1ccc(Cl)cc1)n1cncn1`, the call was inactive.
Then `CCCN(CCC)c1c([N+](=O)[O-])cc(C(F)(F)F)c(N)c1[N+](=O)[O-]`, with “inactive”; and `O=C(O)c1ccccc1`, with “inactive”; and `C=CCOC(Cn1ccnc1)c1ccc(Cl)cc1Cl` (configuration not stated), with “inactive”.
For `O=C(c1ccc(O)cc1O)c1ccc(O)cc1O` the value was “inactive”; for `CCNc1nc(N)nc(Cl)n1`, “inactive”; for `CC(C)(c1ccc(O)cc1)c1ccc(O)cc1`, “inactive”.
Regarding `O=C(Nc1ccc([N+](=O)[O-])cc1Cl)c1cc(Cl)ccc1O`, the call was inactive.
Then `CC1(C)C(C=C(Cl)Cl)C1C(=O)OCc1cccc(Oc2ccccc2)c1` (configuration not stated), with “inactive”.
For `Oc1ccc(C(c2ccc(O)cc2)C(Cl)(Cl)Cl)cc1`, the call was inactive.
Then `CC(C)CCCCCCc1ccc(O)cc1`, with “inactive”.

Values taken from PubChem BioAssay (EPA / NIEHS).
